Values joined by “and” are separate entries in the source; they are usually repeats but may differ in a detail not shown here. Identical values can stand only once. Among all 270,000 compounds or so, about 410 (0.15%) were called active. Cut-off read from the data, not from the text of the source: active = activation above about 40%; inactive = the rest, inconclusive results apart. Many of the other results were omitted from the sample, so actives are more common in it than they were. More than one record can exist for a structure, and the calls need not agree.
System: Aedes aegypti neuropeptide Y-like receptor 7 (NPYLR7)
Assay: agonists of mosquito NPYLR7 receptor, primary screen, cell-based, Aedes aegypti, calcium fluorescence, mosquito biting behavior (AID 1259423);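 note: 0% = vehicle and 100% = reference agonist at the receptor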
Conditions: HEK293T NPYLR7/Galpha15, GCaMP6s calcium fluorescence, at 10 µM, stronger effect = higher value
[1] = measured here: Max-Min RFU normalised activation

| SMILES | activation | activation [1] |
| --- | --- | --- |
| CC1CCN(C(=O)C(C)Nc2ccc3c(c2)OCO3)CC1 (configuration not stated) | 3.12% (inactive) | 1.09% |
| COCCNCC(=O)N(Cc1ccccc1)Cc1ccc(C)s1 | -5.15% (inactive) | -13.2% |
| N#CCc1nc2ncc(Br)cc2[nH]1 | -4.5% (inactive) | -5.31% |
| CCCc1cc(=O)n2[nH]c(C)c(-c3cccc4ccccc34)c2n1 | -15.2% (inactive) | -20.4% |
| Fc1ccccc1-c1noc2c1CN(Cc1cccn1-c1ncccn1)CC2 | 8.24% (inactive) | 5.36% |
| Cc1cc2nc3c(=O)[nH]c(=O)nc-3n(C[C@H](O)[C@H](O)[C@H](O)CO)c2cc1C | 71.4% (active) | 64.2% |
| CCN1C(=O)CSC1=C(C#N)C(N)=O | 4.07% (inactive) | -0.252% |
| Nc1[nH]n(-c2c(Cl)cc(Cl)cc2Cl)c(=O)c1N=Nc1cccc(C(F)(F)F)c1 | -0.505% (inactive) | -6.22% |
| O=C(NCC1CCCO1)c1cccc(Nc2c(Oc3cccc(Cl)c3)cnn(-c3ccccc3)c2=O)c1 (configuration not stated) | 0.00562% (inactive) | 12.8% |
| CCOC(C)c1noc(CNC2(c3noc(CC)n3)CCCC2)n1 (configuration not stated) | 3.73% (inactive) | 1.21% |
| CCOc1cc(/C=C(\C#N)c2nc3ncc(Br)cc3[nH]2)ccc1O | 90.2% (active) | 69.1% |
| COc1ccccc1-c1cc(C(=O)N2CCCC2)n2nc(C(C)(C)C)cc2n1 | 3.24% (inactive) | 10.6% |
| CC(=O)N1CCN(C(=O)COc2c(C)cc(Br)cc2Cl)CC1 | 2.73% (inactive) | 1.6% |
| COc1cccc(CN(CC(O)COCC(C)C)CC2CCCO2)c1 (configuration not stated) | 23.7% (inactive) | 17.6% |
| CCCC(C(=O)OCCN(CC)CC)(c1ccccc1)c1ccccc1 | 3.25% (inactive) and -1.52% (inactive) and 68.5% (active) | -42.8% and -5.9% and 58.4% |
| N#C/C(=C\c1ccc2noc(-c3ccccc3)c2c1)C(=O)Nc1ccccc1C#N | 22.3% (inactive) | 18.1% |
| COc1ccccc1CNC1CC2CCC1(C)C2(C)C (configuration not stated) | 7.42% (inactive) | 2.21% |
| COc1ccc(C=CC(=O)c2ccc(I)cc2)cc1OC | 1.5% (inactive) | 6.21% |
| CCOC(=O)C1CCN(C(=O)CC2CSc3nc4c(c(=O)n32)CCCC4)CC1 (configuration not stated) | -0.315% (inactive) | -2.68% |
| CC(C)(Oc1ccc(Cl)cc1)C(=O)Nn1cnc2c(cnn2-c2ccccc2)c1=O | 2.94% (inactive) | -1.1% |
| O=C1Nc2ccccc2C1=NN=C(C(=O)c1ccccc1)c1ccccc1 | 11.7% (inactive) | 10.9% |
